Screening data as filed in PubChem BioAssay.
C diff growth – C. difficile growth inhibitors, primary screen, HTS; Clostridium difficile clinical isolate growth, OD600, 24 h; hits give low values; growth activity, negative = inhibition, % at 16 µg/mL (by protocol); 86,000 compounds, 0.25% hits;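 active = mean growth activity at or below -80% and every replicate also at or below -80%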;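 also: 0% = DMSO wells and -100% = levofloxacin 16 µg/mL wells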
Numbers without * were called inactive; ! = repeats disagree. The full list was thinned out, with hits kept by preference.

SMILES	C diff growth
CCCC(=O)Nc1ccc2c(c1)C(=O)N(C)[C@@H]1CC[C@H](CC(=O)O)O[C@H]1CO2	8
O=C(Nc1ccccc1)N1C[C@@H]2N[C@H](C1)[C@@H]2c1ccc(/C=C/c2ccccc2)cc1	-97*
C[C@@H]1CCCCO[C@@H](CN(C)S(=O)(=O)c2cccs2)[C@H](C)CN([C@H](C)CO)C(=O)c2cc(NC(=O)C3CCCCC3)ccc2O1	7
COc1ccccc1CN1C[C@@H]2N[C@H](C1)C2c1ccc(/C=C/c2ccccc2)cc1 (stereo partly specified)	-90*
O=C(C[C@@H]1CC[C@H]2[C@@H](COC[C@@H](O)CN2C(=O)Nc2ccc(C(F)(F)F)cc2)O1)NCC1CC1	-18
CC(C)CC#Cc1ccc([C@H]2[C@@H](CO)N3CCCCN(C(=O)Nc4ccccc4)C[C@H]23)cc1	-87*
CO[C@@H]1CN(C)C(=O)c2ccc(NC(=O)Nc3ccc(F)cc3)cc2OC[C@H](C)NC[C@@H]1C	-2
Fc1cccc(-c2ccc([C@@H]3[C@@H]4CN(Cc5nccs5)C[C@H]3N4)cc2)c1	64
COc1ccccc1CNC(=O)C[C@H]1C=C[C@H](NC(=O)CC2CC2)[C@@H](CO)O1	-1
Fc1ccc(-c2ccc(C3[C@@H]4CN(Cc5cccc(F)c5)C[C@H]3N4)cc2)cc1 (stereo partly specified)	-99*
O=C(Nc1ccc(Cl)cc1)N1[C@@H]2CNC[C@H]1C2c1ccc(-c2ccccc2)cc1 (stereo partly specified)	-3
C[C@H]1CN([C@@H](C)CO)C(=O)c2cc(C3=CCCCC3)cnc2O[C@H]1CN(C)C(=O)c1cccc(F)c1	-5
COc1ccccc1CN1[C@@H](CO)[C@@H]2c3ccccc3N(C(=O)c3ccncc3)C[C@@H]21	-2
COCC#Cc1ccc([C@@H]2[C@@H](CO)N3C(=O)CN(C(=O)CN4CCOCC4)C[C@H]23)cc1	1
C[C@H](CO)N1C[C@H](C)[C@H](CN(C)CC2CCCCC2)Oc2ccc(NC(=O)Nc3cccc4ccccc34)cc2CC1=O	9
C[C@H](CO)N1C[C@H](C)[C@@H](CN(C)C)Oc2cc(C#CC(C)(C)O)ccc2S1(=O)=O	4
COc1ccc(NC(=O)Nc2ccc3c(c2)C(=O)N([C@H](C)CO)C[C@H](C)[C@H](CN(C)CC2CCCCC2)O3)cc1	19
CNC(=O)C[C@@H]1CC[C@H]2[C@H](COc3ccc(NC(=O)c4ccccc4OC)cc3C(=O)N2C)O1	8
O=C(CN1CCOCC1)N1CCCCN2[C@H](CO)[C@@H](c3ccc(-c4ccccc4F)cc3)[C@H]2C1	-16
C/C=C/c1ccc([C@@H]2[C@H](CO)N(C(=O)Cc3cccnc3)[C@H]2CNC(C)=O)cc1	0
COCC#Cc1ccc([C@@H]2[C@@H](CO)N3CCCCN(Cc4ccccc4F)C[C@H]23)cc1	0
CCCNC(=O)C[C@H]1CC[C@@H]2[C@H](COC[C@H](O)CN2C(=O)Nc2ccc(Cl)c(Cl)c2)O1	-101*!
O=C(C[C@H]1CC[C@H]2[C@@H](COC[C@H](O)CN2Cc2nccs2)O1)N1CCC(Cc2ccccc2)CC1	-2
C/C=C/c1ccc(C2[C@@H]3CN(C(=O)Nc4ccccc4F)C[C@H]2N3)cc1 (stereo partly specified)	5
CO[C@@H]1CN(C)C(=O)c2cc(NS(C)(=O)=O)ccc2OC[C@H](C)N(C(=O)CC2CC2)C[C@H]1C	-4
SMILES	C diff growth
Fc1cccc(CN2C[C@@H]3N[C@H](C2)C3c2ccc(/C=C/c3ccccc3)cc2)c1 (stereo partly specified)	-100*!
N#Cc1cccc(-c2ccc3c(c2)[C@H]2[C@H](CCN2Cc2cncnc2)[C@H](CO)N3)c1	-11
COc1ccc(C#Cc2ccc([C@H]3[C@H]4CN(Cc5ccccc5F)CCCCN4[C@H]3CO)cc2)cc1	0
CC(C)(O)C#Cc1ccc([C@H]2[C@H]3CN(Cc4ccccc4F)CCCCN3[C@H]2CO)cc1	4
N#Cc1ccc(-c2ccc([C@@H]3[C@@H]4CN(C(=O)Nc5ccc6c(c5)OCO6)C[C@H]3N4)cc2)cc1	22
O=C(Nc1ccccc1Cl)N1[C@@H]2CNC[C@H]1C2c1ccc(/C=C/c2ccccc2)cc1 (stereo partly specified)	13
O=S(=O)(c1ccc(F)cc1)N1C[C@@H]2N[C@H](C1)C2c1ccc(/C=C/c2ccccc2)cc1 (stereo partly specified)	-99*!
O=C(C[C@@H]1CC[C@@H]2[C@H](COC[C@@H](O)CN2C(=O)Nc2ccc(Cl)c(Cl)c2)O1)NCc1ccc(F)cc1	-16
COc1ccc(NC(=O)N2[C@@H]3CNC[C@H]2C3c2ccc(-c3ccccc3)cc2)cc1 (stereo partly specified)	31
